Unmarked numbers belong to inactive results.
Compound: C#CCNC(=O)CCSSCCC(=O)NCCc1ccc(C=O)c(C=O)c1
Experiment: lysine labeling ratio R10:1 (500 µM / 50 µM probe), SILAC-ABPP in living cells; higher = lower intrinsic lysine reactivity toward the probe, active = 2 or less
Conditions: HeLa; probe concentrations 500 vs 50 µM
Procedure, shortened: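 Forward and reverse SILAC label swaps were used with living light and heavy HeLa cells in PBS at room temperature, which were given an alkyne-tagged, disulfide-linked lysine probe at 50 µM or 500 µM. R is the per-lysine filtered median high-probe/low-probe MS1 peptide ratio, with the median then taken across both swap directions. Values are limited to 20.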

UniProt P18859, sequence (P18859 whole entry): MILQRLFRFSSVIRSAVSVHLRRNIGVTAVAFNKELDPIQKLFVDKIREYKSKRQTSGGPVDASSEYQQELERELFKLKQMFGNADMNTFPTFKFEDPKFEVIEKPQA
UniProt Q12884, sequence (Q12884 whole entry): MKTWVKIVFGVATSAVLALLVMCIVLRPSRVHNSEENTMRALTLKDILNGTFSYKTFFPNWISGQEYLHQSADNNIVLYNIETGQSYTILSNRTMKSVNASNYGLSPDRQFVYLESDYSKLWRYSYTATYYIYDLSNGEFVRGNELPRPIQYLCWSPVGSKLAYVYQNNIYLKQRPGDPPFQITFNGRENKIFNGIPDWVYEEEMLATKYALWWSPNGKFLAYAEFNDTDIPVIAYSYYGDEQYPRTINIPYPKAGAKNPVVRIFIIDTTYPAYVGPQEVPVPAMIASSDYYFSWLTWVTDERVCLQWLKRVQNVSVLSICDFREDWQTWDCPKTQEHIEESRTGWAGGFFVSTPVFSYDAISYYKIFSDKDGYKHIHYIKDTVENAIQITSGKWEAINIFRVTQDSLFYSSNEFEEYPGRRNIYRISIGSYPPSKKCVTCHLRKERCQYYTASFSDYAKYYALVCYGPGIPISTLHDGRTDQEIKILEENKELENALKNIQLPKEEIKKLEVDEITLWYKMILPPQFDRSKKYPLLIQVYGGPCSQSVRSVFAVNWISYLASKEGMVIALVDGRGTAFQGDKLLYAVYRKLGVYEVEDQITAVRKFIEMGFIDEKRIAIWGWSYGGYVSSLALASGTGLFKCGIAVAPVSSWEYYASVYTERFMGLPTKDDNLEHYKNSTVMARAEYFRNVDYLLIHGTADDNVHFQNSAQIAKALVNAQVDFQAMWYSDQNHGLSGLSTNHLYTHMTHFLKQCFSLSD
UniProt Q01813, sequence (Q01813 whole entry): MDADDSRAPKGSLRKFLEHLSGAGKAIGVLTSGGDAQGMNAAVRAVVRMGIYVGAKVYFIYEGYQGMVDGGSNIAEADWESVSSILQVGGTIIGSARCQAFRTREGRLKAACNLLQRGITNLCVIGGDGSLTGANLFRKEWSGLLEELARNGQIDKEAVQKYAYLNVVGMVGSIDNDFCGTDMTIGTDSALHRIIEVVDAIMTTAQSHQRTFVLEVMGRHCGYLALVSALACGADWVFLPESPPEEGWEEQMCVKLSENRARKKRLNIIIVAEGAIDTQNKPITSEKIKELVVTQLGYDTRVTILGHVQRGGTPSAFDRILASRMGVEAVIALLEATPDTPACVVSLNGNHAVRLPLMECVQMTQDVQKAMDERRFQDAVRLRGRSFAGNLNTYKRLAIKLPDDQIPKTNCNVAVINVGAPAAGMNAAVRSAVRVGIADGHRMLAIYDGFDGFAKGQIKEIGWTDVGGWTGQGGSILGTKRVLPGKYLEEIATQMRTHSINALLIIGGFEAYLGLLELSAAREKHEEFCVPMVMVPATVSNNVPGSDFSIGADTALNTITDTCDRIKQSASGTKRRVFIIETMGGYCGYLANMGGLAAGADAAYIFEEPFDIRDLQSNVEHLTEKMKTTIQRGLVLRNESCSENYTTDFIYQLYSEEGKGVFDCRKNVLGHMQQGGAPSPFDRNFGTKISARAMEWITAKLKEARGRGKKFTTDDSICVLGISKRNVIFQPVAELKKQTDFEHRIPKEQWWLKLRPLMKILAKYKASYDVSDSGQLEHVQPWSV
UniProt P26038, sequence (P26038 whole entry): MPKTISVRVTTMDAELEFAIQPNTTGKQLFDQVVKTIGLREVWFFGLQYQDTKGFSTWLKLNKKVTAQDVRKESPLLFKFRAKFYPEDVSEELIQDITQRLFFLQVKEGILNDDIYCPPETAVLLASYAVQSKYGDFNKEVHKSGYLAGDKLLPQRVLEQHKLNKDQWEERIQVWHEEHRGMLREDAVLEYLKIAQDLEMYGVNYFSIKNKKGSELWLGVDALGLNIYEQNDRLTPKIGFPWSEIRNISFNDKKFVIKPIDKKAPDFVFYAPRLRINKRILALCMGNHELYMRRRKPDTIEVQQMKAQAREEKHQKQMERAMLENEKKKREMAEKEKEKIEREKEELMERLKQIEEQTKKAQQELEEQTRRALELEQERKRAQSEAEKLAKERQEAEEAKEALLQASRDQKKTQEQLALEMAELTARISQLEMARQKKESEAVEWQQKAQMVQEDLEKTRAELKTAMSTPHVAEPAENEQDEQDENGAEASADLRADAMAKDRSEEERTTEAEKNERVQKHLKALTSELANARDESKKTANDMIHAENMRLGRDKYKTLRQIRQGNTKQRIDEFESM
UniProt P67775, sequence (P67775 whole entry): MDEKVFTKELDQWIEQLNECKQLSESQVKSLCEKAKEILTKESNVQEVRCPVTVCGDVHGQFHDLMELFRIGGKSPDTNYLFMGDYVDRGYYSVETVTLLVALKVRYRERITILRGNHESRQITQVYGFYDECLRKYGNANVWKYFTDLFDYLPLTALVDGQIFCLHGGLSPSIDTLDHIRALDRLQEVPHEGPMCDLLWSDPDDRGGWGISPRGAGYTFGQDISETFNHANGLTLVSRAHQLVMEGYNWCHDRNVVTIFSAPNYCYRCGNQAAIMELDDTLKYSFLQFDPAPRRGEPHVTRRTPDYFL
UniProt O00571, sequence (O00571 whole entry, looked up): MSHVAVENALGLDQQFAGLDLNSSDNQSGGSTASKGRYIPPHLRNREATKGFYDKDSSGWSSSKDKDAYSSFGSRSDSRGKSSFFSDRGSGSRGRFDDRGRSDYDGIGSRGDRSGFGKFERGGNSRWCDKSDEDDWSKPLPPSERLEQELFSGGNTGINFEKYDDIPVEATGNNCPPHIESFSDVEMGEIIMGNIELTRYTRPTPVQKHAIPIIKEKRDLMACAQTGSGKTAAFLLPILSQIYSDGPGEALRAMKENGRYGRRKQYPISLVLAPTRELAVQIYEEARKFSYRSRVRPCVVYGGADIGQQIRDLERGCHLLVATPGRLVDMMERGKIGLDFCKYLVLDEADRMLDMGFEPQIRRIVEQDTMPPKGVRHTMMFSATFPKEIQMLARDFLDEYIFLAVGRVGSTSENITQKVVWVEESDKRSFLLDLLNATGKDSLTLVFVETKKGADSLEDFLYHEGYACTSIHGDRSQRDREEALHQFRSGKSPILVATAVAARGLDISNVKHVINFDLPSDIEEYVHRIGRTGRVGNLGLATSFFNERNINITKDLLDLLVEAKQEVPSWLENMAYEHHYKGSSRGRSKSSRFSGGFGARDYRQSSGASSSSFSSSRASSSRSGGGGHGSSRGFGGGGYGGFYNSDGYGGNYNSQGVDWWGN
UniProt P68371, sequence (P68371 whole entry): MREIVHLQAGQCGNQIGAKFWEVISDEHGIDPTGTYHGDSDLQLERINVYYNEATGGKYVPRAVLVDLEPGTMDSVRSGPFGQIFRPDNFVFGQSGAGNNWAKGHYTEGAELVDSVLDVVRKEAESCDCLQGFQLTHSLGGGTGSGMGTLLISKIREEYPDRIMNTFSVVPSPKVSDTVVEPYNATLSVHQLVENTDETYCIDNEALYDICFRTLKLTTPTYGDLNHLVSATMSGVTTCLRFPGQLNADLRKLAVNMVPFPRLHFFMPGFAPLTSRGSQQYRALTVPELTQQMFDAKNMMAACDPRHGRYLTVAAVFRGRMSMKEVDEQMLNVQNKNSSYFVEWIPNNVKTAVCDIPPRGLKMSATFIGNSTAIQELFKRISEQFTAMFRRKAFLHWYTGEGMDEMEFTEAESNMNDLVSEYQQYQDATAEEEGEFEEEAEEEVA
UniProt P15144, sequence (P15144 whole entry): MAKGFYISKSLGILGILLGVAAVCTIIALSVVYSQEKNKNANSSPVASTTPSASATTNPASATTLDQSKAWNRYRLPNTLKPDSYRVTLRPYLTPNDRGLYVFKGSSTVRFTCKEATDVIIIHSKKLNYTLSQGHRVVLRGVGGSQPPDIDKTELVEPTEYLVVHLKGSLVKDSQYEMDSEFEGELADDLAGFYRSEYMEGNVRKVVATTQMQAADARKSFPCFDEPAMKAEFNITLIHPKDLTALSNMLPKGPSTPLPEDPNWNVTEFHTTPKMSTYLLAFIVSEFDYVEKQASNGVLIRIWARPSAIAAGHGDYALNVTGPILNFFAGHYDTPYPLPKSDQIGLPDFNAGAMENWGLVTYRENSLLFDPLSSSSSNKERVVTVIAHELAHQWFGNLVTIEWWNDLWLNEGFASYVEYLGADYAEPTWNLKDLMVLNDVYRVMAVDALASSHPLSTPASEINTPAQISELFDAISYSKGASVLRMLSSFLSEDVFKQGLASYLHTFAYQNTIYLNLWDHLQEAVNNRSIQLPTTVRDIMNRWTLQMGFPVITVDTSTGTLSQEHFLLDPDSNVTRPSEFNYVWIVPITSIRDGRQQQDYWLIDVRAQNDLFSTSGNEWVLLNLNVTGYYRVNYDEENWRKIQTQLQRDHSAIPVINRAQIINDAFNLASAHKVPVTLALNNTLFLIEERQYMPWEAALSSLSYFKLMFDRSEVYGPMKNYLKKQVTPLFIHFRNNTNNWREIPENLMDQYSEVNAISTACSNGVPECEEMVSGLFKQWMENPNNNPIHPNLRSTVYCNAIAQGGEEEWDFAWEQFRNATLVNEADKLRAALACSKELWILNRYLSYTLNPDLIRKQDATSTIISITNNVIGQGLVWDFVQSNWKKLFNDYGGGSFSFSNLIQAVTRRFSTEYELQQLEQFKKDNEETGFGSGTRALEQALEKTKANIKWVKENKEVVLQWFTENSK
UniProt O14737, sequence (O14737 whole entry): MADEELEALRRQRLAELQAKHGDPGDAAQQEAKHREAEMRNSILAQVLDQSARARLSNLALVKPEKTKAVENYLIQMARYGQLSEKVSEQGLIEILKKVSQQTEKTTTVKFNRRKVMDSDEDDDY

Target	lysine labeling ratio R10:1
EEF2 (lysine site: K498) (UniProt P13639)	3.9
UniProt Q9NRD8 (lysine site: K530)	6.54
UniProt P18859 (lysine site: K46)	4.7
LAMB1 (lysine site: K1708) (UniProt P07942)	3.33
CELSR2 (lysine site: K2183) (UniProt Q9HCU4)	4.05
CACNA2D1 (lysine site: K842) (UniProt P54289)	4.24
ANPEP (lysine site: K104) (UniProt P15144)	1.17 (active)
PFKP (lysine site: K688) (UniProt Q01813)	1.74 (active)
PPP2CA (lysine site: K41) (UniProt P67775)	1.68 (active)
PDCD5 (lysine site: K33) (UniProt O14737)	4.82
UniProt Q12884 (lysine site: K258)	3.81
UniProt P68371 (lysine site: K58)	2.53
EZR (lysine site: K64) (UniProt P15311)	0.907 (active)
MSN (lysine site: K514) (UniProt P26038)	3.78
DDX3X (lysine site: K81) (UniProt O00571)	2.77
UniProt P62805 (lysine site: K78)	8.41
UniProt P05186 (lysine site: K346)	0.557 (active)
ITGB5 (lysine site: K163) (UniProt P18084)	2.53
